In PubChem BioAssay (NCATS):
Inconclusive results are not listed. A number with no mark means an inactive call. The source made the active and inactive calls. The call rests on the fitted dose curve; in most records, active means well fitted inhibition curve with a large enough effect; inconclusive means small, poorly fitted or top-dose-only effect; inactive means flat fitted curve, though single readings scatter.

test system: Zika virus NS2B-NS3 protease; assay: Primary screen GU AMC qHTS for Zika virus inhibitors (AID 1347154); conditions: Zika NS2B-NS3 unlinked protease, AMC fluorogenic substrate; series mostly up to 54.1 µM; activity change, negative = inhibition: at the top concentration;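 further: 0% = no-inhibitor control and -100% = no-enzyme control; nearly all actives have a fitted effect of over 70% in size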
Procedure, shortened: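 Unlinked Zika NS2B hydrophilic domain–NS3 protease complex at 25 nM in 10 mM Tris-HCl pH 8.0, 0.01% Tween 20, with an AMC peptide substrate. Fluorescence change (340/450 nm) over 15 min at room temperature, normalized to controls, fitted to 4-parameter Hill.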

Structure (SMILES) | activity change, negative = inhibition | Potency
CC(CSC(=O)c1ccccc1)C(=O)N1C[C@@H](Sc2ccccc2)C[C@H]1C(=O)O (stereo partly drawn) | 7.5% [at 25.8 µM] | 
C1CCN2C[C@@H]3C[C@@H](CN4CCCC[C@@H]34)[C@H]2C1 | 4.22% | 
C=CCSCC1Nc2cc(Cl)c(S(N)(=O)=O)cc2S(=O)(=O)N1 (stereo not drawn) | -4.18% | 
CN1CCCN=C1COC(=O)C(O)(c1ccccc1)C1CCCCC1 (stereo not drawn) | -4.75% | 
Cn1c(=O)c2c(ncn2CCO)n(C)c1=O | -0.325% | 
Nc1ccncc1N | -1% | 
CN(C(=O)c1c(O)c2ccccc2n(C)c1=O)c1ccccc1 |  | inactive
CO[C@@]1(NC(=O)C(C(=O)O)c2ccc(O)cc2)C(=O)N2C(C(=O)O)=C(CSc3nnnn3C)CO[C@@H]21 (stereo partly drawn) | -5.11% | 
Cc1c(NC(C)C)c(=O)n(-c2ccccc2)n1C | -5.25% | 
COc1ccc(O)cc1 | -1.98% | 
CN(C/C=C/C#CC(C)(C)C)Cc1cccc2ccccc12 | -13.4% | 
O=C(O)/C=C/c1ccc(Cn2ccnc2)cc1 | 2.41% | 
O=C1c2ccccc2C(=O)C1c1ccc(Br)cc1 | -13.4% | 
